# Screening data (PubChem BioAssay)
# hNpr1 antagonist: antagonists of human natriuretic peptide receptor Npr1; P16066; HEK293 hNpr1 GloSensor cGMP, ANP-stimulated luminescence; Potency, µM (titrated, usually from 46.3 µM), without a hit: top-dose activity change, negative = inhibition, hits mostly inhibitors; 76,000 compounds, 1.6% hits; calls by dose curve; further: nearly all actives have a fitted effect of over 60% in size
#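 HEK293 cells stably expressing human Npr1 and cGMP GloSensor pGS-40F, loaded 2 h with 2% GloSensor reagent, given compound 30 min at room temperature. Luminescence read before and 20 min after 0.1 nM hNppA.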
# FLuc inh: Photinus pyralis luciferase inhibition | purified P. pyralis luciferase, luminescence, biochemical | Potency, µM (titrated, usually from 115 µM), usual class: inhibitors | 76,000 compounds, 2.5% hits; further: nearly all actives have a fitted effect of over 65% in size
#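 Purified 10nM P. pyralis luciferase with 10uM D-luciferin and 10uM ATP in 50mM Tris acetate pH 7.5, 10mM Mg acetate, 0.01% Tween-20, 0.05% BSA. qHTS titration; luminescence read by CCD imager.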
# HEK cytotox: cytotoxic compounds in HEK 293 cells; AID 1345083; HEK 293 viability, ATP luminescence (CellTiter-Glo), 48-72 h; Potency, µM (top dose mostly 115 µM), for the others: top-dose activity change, negative = cytotoxicity, hits mostly inhibitors; 94,000 compounds, 6.6% hits; further: nearly all actives have a fitted effect of over 60% in size
#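 qHTS cytotoxicity; HEK 293, 250 cells/well; compound pinned; 48 or 72 hr, 37 degree Celsius, 5% CO2, 95% humidity; CellTiter-Glo, 10 min RT; luminescence (ATP).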
# GPT2 inh: inhibitors of human GPT2 alanine aminotransferase | Potency, µM (highest dose often 57.7 µM), for inactives: top-dose activity change, negative = inhibition, hits mostly inhibitors | 100,000 compounds, 0.25% hits | Recombinant GPT2, coupled pyruvate oxidase/HRP Amplex Red fluorescence | Q8TD30; further: nearly all actives have a fitted effect of over 60% in size
#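 Recombinant GPT2 (10ng/uL) with 250uM a-KG and 2mM L-alanine, 30 min at room temperature, in HEPES pH 7.5 buffer. Pyruvate detected by pyruvate oxidase/HRP/Amplex Red fluorescence after 30 min in the dark; AOA (50uM) as positive control.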
# 3T3 cytotox: NIH 3T3 cell cytotoxicity. Potency, µM (top dose mostly 96.7 µM), for the others: top-dose activity change, negative = cytotoxicity, usual class: inhibitors. 94,000 compounds, 4.3% hits. NIH 3T3 viability, CellTiter-Glo ATP luminescence, 48-72 h; further: nearly all actives have a fitted effect of over 55% in size
#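 Viability of NIH 3T3 cells after 48 or 72 hr compound treatment at 37 °C was assessed by CellTiter-Glo, with luminescence imaged following a 10 min room-temperature step.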
# * marks the source's active call; other numbers are inactive results; i = inactive; ? = inconclusive; / = no result shown; ! = a repeat was not active; [ ] = another dose, or the depositor's remark. Most compounds without a hit are left out; they make up all but 10% or so of the library. Unless noted, the call rests on the fitted dose curve; in most records, active means well fitted curve in the direction sought with a large enough effect; inconclusive means small, poorly fitted or top-dose-only effect, or another doubt; inactive means no such curve, though single readings can be large; an effect the other way counts as inactive or inconclusive. On the % scale 0 is the no-effect control and ±100 the full control effect; potency means the concentration at half of the fitted maximal effect.
SMILES,hNpr1 antagonist,FLuc inh,HEK cytotox,GPT2 inh,3T3 cytotox
COc1cccc(NC(=O)c2ccc3c(c2)NC(C)(COc2cccnc2)CO3)c1 (centres undefined),22µM*,?,50µM*,-4%[88.5 µM],?
O=C(c1cccc(Cl)c1)N1CCCN(CCn2nc3n(c2=O)CCCC3)CC1,/,/,i,/,-21%
C#CCNC(=O)c1cc(-c2ccc(Cl)nc2)nc2c1cnn2C,/,/,?,-5%,?
CC1=C[C@@H](CO)[C@H](C(C)C)C[C@H]1Cc1nnc(-c2ccc(N(C)C)cc2)o1,-28%[70.6 µM],?,?,i,89µM*
O=C(COc1ccccc1)N1CC[C@H]2COC(=O)N2c2ccccc2C1,5%[70.6 µM],i,i,-6%[88.5 µM],i
Cn1ccc2c(C(=O)NCc3cccnc3)nc(-c3ccccc3)cc21,?,i,?,-5%[88.5 µM],?
CCOC(=O)c1ccc(N2CCN(C(=O)C3=CC(C)(C)COc4ccc(OC)cc43)CC2)cc1,/,/,35µM*,/,?
NC(=O)COC[C@@H]1CN(C2CCSCC2)C[C@H]1c1ccncc1,-2%,i,?,i,?
COc1ccc(CN2Cc3[nH]cnc3C[C@H]2c2nc(-c3ccc4ccccc4c3)no2)cc1,-20%,i,45µM*,?,40µM*
CCCNc1cc(N2CCC(CCC(=O)N3CCN(c4cccc(C)c4)CC3)CC2)ncn1,?,?,20µM*,i,?
O=C(c1ccc2ncccc2c1)N1CCC(N2C(=O)C(O)C23CCCCC3)CC1 (centres undefined),0%,i,-24%,i,-14%
O=C(NCc1ccccc1Cl)c1cn2cc(-c3ccccc3)sc2n1,/,/,-1%,-2%,-14%
Oc1ccccc1CN1CCOC[C@H]1c1ncc(-c2cccc(Cl)c2)[nH]1,-18%[70.6 µM],i,89µM*,-4%[88.5 µM],?
CCOC(=O)CN1CCN(C(=O)CCc2cc3cc(OC)ccc3[nH]c2=O)CC1,3%,i,-2%,-17%,-18%
CC(C)CCN1CCOc2cc(C(=O)Nc3ccccc3)ccc2C1,-21%[70.6 µM],i,?,-33%[88.5 µM],11µM*
CC1CCN(c2ccc(CNC(=O)c3ccc4c(c3)C(O)CCCCCN4C)cc2)CC1 (centres undefined),-16%,i,?,-6%,40µM*
CN(C)Cc1cc(CC2(NCc3ccncc3)COC2)no1,2%[70.6 µM],i,0%[172 µM],2%[88.5 µM],-1%[174 µM]
COc1ccc(CN2C(=O)[C@@H]3C[C@@H](CN3C(=O)c3cnccn3)Oc3ccccc32)cc1,0%[70.6 µM],i,3%[172 µM],-3%[88.5 µM],?
O[C@@H]1C[C@@H](c2nc(-c3ccccn3)no2)N(Cc2cccs2)C1,-16%[70.6 µM],35µM*,?,-4%[88.5 µM],-13%[174 µM]
COc1cccc(S(=O)(=O)N2CCCCC2c2n[nH]c(C)n2)c1 (centres undefined),4%,i,6%,-6%,i
O=C(O)c1cccc(-c2ccsc2)c1,/,/,i,-7%[88.5 µM],i
Cc1ccc(-c2noc([C@@H]3Cc4nc[nH]c4CN3Cc3ccc(N(C)C)cc3)n2)cc1,?,?,89µM*,-6%[88.5 µM],100µM*
Fc1ccccc1-c1nnc([C@H]2CCN(C3CCOCC3)C2)o1,-1%[70.6 µM],71µM*,i,i,1%[138 µM]
O=C(c1ccc(Cl)cc1)N1CCC(N2Cc3ccccc3C2=O)CC1,/,/,-20%,4%,?
CN1C[C@@H](NC(=O)c2cccnc2)C[C@H]1c1nc(-c2cnccn2)no1,9%[70.6 µM],i,-6%[172 µM],-4%[88.5 µM],i
SMILES,hNpr1 antagonist,FLuc inh,HEK cytotox,GPT2 inh,3T3 cytotox
COc1ccc(-c2ccc(C(=O)Nc3ccccc3Cl)cc2)nn1,/,/,?,/,-27%[138 µM]
CC1Oc2ccc(NC(=O)c3ccccc3)cc2CN(Cc2ccc(Cl)cc2)C1=O (centres undefined),-18%,i,8.9µM*,i,?
CCN1C(=O)C2(CCN(S(=O)(=O)c3ccc(C(F)(F)F)cc3)CC2)c2ccccc21,-1%,i,32µM*,2%,-11%
COc1ccc(CN2CCC(C3CCN(C(C)=O)CC3)C2)c(Cl)c1OC (centres undefined),-1%,i,?,i,i
CCNC(=O)[C@H]1O[C@H](n2cnc3c(NCC(c4ccccc4)c4ccccc4)nc(C(=O)NCCNC(=O)NC4CCN(c5ccccn5)CC4)nc32)[C@H](O)[C@@H]1O,/,/,/,1%,/
CC(C)Cc1cnc(-c2ccccc2)[nH]1,/,/,100µM*,0%[88.5 µM],?
Cc1ccc2nc3n(c2c1)[C@@H](CNS(=O)(=O)c1ccc(C#N)cc1)COC3,-6%[70.6 µM],i,-21%[172 µM],-13%[88.5 µM],?
COCCNC(=O)c1ccc2nccn2c1,-2%[70.6 µM],i,3%[230 µM],1%[88.5 µM],i
CC(=O)N1CCCN(Cc2nnc(C(=O)N3CCC[C@@H]3c3cccc(F)c3)n2-c2cccnc2)CC1,-1%,i,35µM*,-16%,22µM*
COCC1CN(C2CCC2)CC12CCN(C(=O)C1(c3ccccc3)CC1)CC2 (centres undefined),-27%,i,32µM*,-5%,?
COc1ccccc1/C=C/CN1CCNC(=O)C1CC(=O)N(C)Cc1ccc(C)cc1 (centres undefined),2%,i,-6%,-1%,-7%
COC(=O)CNC(=O)c1cc(-c2ccc(Cl)nc2)nc2c1cnn2C,/,/,-4%,i,32µM*
Fc1ccc(CN2CC(N3CCc4ccccc43)C2)cc1,/,/,-16%[172 µM],-24%[88.5 µM],-10%[138 µM]
COC(=O)NC1CCN(c2nccc(Nc3ccccc3Cl)n2)CC1,/,/,?,i,?
COc1ccc(-c2cn3cc(C(=O)NCc4cccc(C(F)(F)F)c4)nc3s2)cc1,/,/,35µM*,?,?
CC1=C[C@@H](CN2CCN(c3ncccn3)CC2)[C@H](C(C)C)C[C@H]1Cc1nnc(-c2cncn2C)o1,-18%,i,35µM*,1%,?
COc1ccc(Nc2ccnc(N3CCC(NC(=O)Cc4ccc(F)cc4)CC3)n2)cc1,/,/,40µM*,i,?
COc1cccc(CNC(=O)C2CCCN(c3nccc(Nc4ccccc4OC)n3)C2)c1 (centres undefined),/,/,?,i,32µM*
